The supplement of paper PMC8728848
Many of the other results were omitted from the sample, so the strongest signals are more common in it than they were.

Key:
Test in all cases: glycan array binding signal (z-score within array); higher = stronger binding
Conditions in all cases: glycan notation: IUPAC condensed, linker removed
Fuc(a1-2)[Gal(a1-3)]Gal = biological target: Fuc(a1-2)[Gal(a1-3)]Gal
In short: (§1)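 Glycan array binding is given as a within-array Z-score, which can be read as non-binding when negative. The arrays, 3228 of them, came from the Consortium for Functional Glycomics database and were retained only where the protein sequence was available. Z-scores were averaged across arrays of the same protein sequence at different concentrations or buffers and across linkers.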

Fuc(a1-3)GlcNAc = biological target: Fuc(a1-3)GlcNAc
In short: as §1

[1] = biological target: Gal(b1-3)[Neu5Ac(a2-6)]GalNAc
In short: as §1

[2] = biological target: Gal(b1-4)GlcNAc(b1-6)GalNAc
In short: as §1

Glc(b1-4)Glc = biological target: Glc(b1-4)Glc
In short: as §1

[3] = biological target: GlcNAc(b1-4)[GlcNAc(b1-6)]GalNAc
In short: as §1

[4] = biological target: Man(a1-2)Man(a1-6)[Man(a1-3)]Man(a1-6)[Man(a1-2)Man(a1-2)Man(a1-3)]Man(b1-4)GlcNAc(b1-4)GlcNAc
In short: as §1

[5] = biological target: Neu5Ac(a2-3)Gal(b1-3)GalNAc
In short: as §1

[6] = biological target: Neu5Ac(a2-3)Gal(b1-3)[Neu5Ac(a2-6)]GalNAc
In short: as §1

[7] = biological target: Neu5Ac(a2-6)Gal(b1-4)GlcNAc
In short: as §1

[8] = biological target: Neu5Ac(a2-8)Neu5Ac(a2-3)Gal(b1-4)Glc
In short: as §1

[9] = biological target: Neu5Ac9Ac(a2-6)Gal(b1-4)GlcNAc
In short: as §1

[10] = biological target: Fuc(a1-2)[Gal(a1-3)]Gal(b1-4)Glc
In short: as §1

[11] = biological target: Fuc(a1-3)[GalNAc(b1-4)]GlcNAc
In short: as §1

Gal(a1-3)GalNAc = biological target: Gal(a1-3)GalNAc
In short: as §1

Gal(b1-3)GalNAc = biological target: Gal(b1-3)GalNAc
In short: as §1

[12] = biological target: Gal(b1-3)GalNAc(b1-4)[Neu5Ac(a2-3)]Gal(b1-4)Glc
In short: as §1

[13] = biological target: Gal(b1-3)GlcNAc(b1-3)Gal(b1-4)GlcNAc
In short: as §1

[14] = biological target: Gal(b1-3)[Fuc(a1-4)]GlcNAc
In short: as §1

Gal3S(b1-3)GalNAc = biological target: Gal3S(b1-3)GalNAc
In short: as §1

Gal6S(b1-4)GlcNAc = biological target: Gal6S(b1-4)GlcNAc
In short: as §1

[15] = biological target: GalNAc(b1-4)GlcNAc(b1-2)Man(a1-3)[GalNAc(b1-4)GlcNAc(b1-2)Man(a1-6)]Man(b1-4)GlcNAc(b1-4)GlcNAc
In short: as §1

GlcA(b1-6)Gal = biological target: GlcA(b1-6)Gal
In short: as §1

[16] = biological target: GlcNAc(a1-4)Gal(b1-4)GlcNAc(b1-3)Gal(b1-4)Glc
In short: as §1

[17] = biological target: GlcNAc(b1-2)Man(a1-3)[GlcNAc(b1-2)Man(a1-6)]Man(b1-4)GlcNAc(b1-4)[Fuc(a1-6)]GlcNAc
In short: as §1

[18] = biological target: GlcNAc(b1-3)Gal(b1-4)GlcNAc(b1-3)Gal(b1-4)GlcNAc
In short: as §1

[19] = biological target: GlcNAc(b1-4)GlcNAc(b1-4)GlcNAc(b1-4)GlcNAc(b1-4)GlcNAc
In short: as §1

Kdn(a2-3)Gal(b1-3)GalNAc = biological target: Kdn(a2-3)Gal(b1-3)GalNAc
In short: as §1

[20] = biological target: Man(a1-2)Man(a1-3)[Man(a1-2)Man(a1-6)]Man(a1-6)[Man(a1-2)Man(a1-2)Man(a1-3)]Man(b1-4)GlcNAc(b1-4)GlcNAc
In short: as §1

Man(a1-3)[Man(a1-6)]Man = biological target: Man(a1-3)[Man(a1-6)]Man
In short: as §1

[21] = biological target: Neu5Ac(a2-3)Gal(b1-3)GalNAc(b1-3)Gal(a1-4)Gal(b1-4)Glc
In short: as §1

[22] = biological target: Neu5Ac(a2-3)Gal(b1-3)[Fuc(a1-4)]GlcNAc(b1-3)Gal(b1-3)[Fuc(a1-4)]GlcNAc
In short: as §1

[23] = biological target: Neu5Ac(a2-3)Gal(b1-4)GlcNAc(b1-2)Man(a1-3)[Neu5Ac(a2-6)Gal(b1-4)GlcNAc(b1-2)Man(a1-6)]Man(b1-4)GlcNAc(b1-4)GlcNAc
In short: as §1

[24] = biological target: Neu5Ac(a2-3)Gal(b1-4)GlcNAc(b1-3)Gal(b1-4)GlcNAc
In short: as §1

[25] = biological target: Neu5Ac(a2-3)Gal(b1-4)GlcNAc6S
In short: as §1

[26] = biological target: Neu5Ac(a2-3)Gal(b1-4)[Fuc(a1-3)]GlcNAc(b1-6)[Neu5Ac(a2-3)Gal(b1-3)]GalNAc
In short: as §1

[27] = biological target: Neu5Ac(a2-3)Gal6S(b1-4)GlcNAc
In short: as §1

[28] = biological target: Neu5Ac(a2-6)Gal(b1-4)GlcNAc(b1-2)Man(a1-6)Man(b1-4)GlcNAc(b1-4)GlcNAc
In short: as §1

[29] = biological target: Neu5Ac(a2-8)Neu5Ac(a2-3)[GalNAc(b1-4)]Gal(b1-4)Glc
In short: as §1

[30] = biological target: Neu5Ac(a2-8)Neu5Ac(a2-8)Neu5Ac
In short: as §1

Binder	glycan array binding signal (z-score) (Fuc(a1-2)[Gal(a1-3)]Gal)	glycan array binding signal (z-score) (Fuc(a1-3)GlcNAc)	glycan array binding signal (z-score) [1]	glycan array binding signal (z-score) [2]	glycan array binding signal (z-score) (Glc(b1-4)Glc)	glycan array binding signal (z-score) [3]	glycan array binding signal (z-score) [4]	glycan array binding signal (z-score) [5]	glycan array binding signal (z-score) [6]	glycan array binding signal (z-score) [7]	glycan array binding signal (z-score) [8]	glycan array binding signal (z-score) [9]	glycan array binding signal (z-score) [10]	glycan array binding signal (z-score) [11]	glycan array binding signal (z-score) (Gal(a1-3)GalNAc)	glycan array binding signal (z-score) (Gal(b1-3)GalNAc)	glycan array binding signal (z-score) [12]	glycan array binding signal (z-score) [13]	glycan array binding signal (z-score) [14]	glycan array binding signal (z-score) (Gal3S(b1-3)GalNAc)	glycan array binding signal (z-score) (Gal6S(b1-4)GlcNAc)	glycan array binding signal (z-score) [15]	glycan array binding signal (z-score) (GlcA(b1-6)Gal)	glycan array binding signal (z-score) [16]	glycan array binding signal (z-score) [17]	glycan array binding signal (z-score) [18]	glycan array binding signal (z-score) [19]	glycan array binding signal (z-score) (Kdn(a2-3)Gal(b1-3)GalNAc)	glycan array binding signal (z-score) [20]	glycan array binding signal (z-score) (Man(a1-3)[Man(a1-6)]Man)	glycan array binding signal (z-score) [21]	glycan array binding signal (z-score) [22]	glycan array binding signal (z-score) [23]	glycan array binding signal (z-score) [24]	glycan array binding signal (z-score) [25]	glycan array binding signal (z-score) [26]	glycan array binding signal (z-score) [27]	glycan array binding signal (z-score) [28]	glycan array binding signal (z-score) [29]	glycan array binding signal (z-score) [30]
TES70 (Toxocara canis), Q9XYV5 (protein) MISVVLVAIALQISGSYAGACNSINDCGLFETCVNNMCVPDNMGCPMPCQAGQVCVPPNCVAAPAPQPVTTTTAAATTTTSARGRCNANAQCGAFEVCVNGMCQPNNAGCNPPCAANQVCVAPNCVPAPIPPPAQSTTTAPATTRAPPSCPPSWSPFSGHCYYVAVGSFLFNQASDWCTQTNSRPVWFDQSNVGTFGAELYFINVLAASRGVQTYWLGLNRQFGQWVWTNGSPLIFSNWRGSEPDGCCGGNVTCALVNYANPFGQWDDAGCGNIWRNPQGFICKKPLA	-0.052	-0.169	0.002	0.229	-0.156	0.013	-0.137	0.672	-0.065	6.41	-0.14	-0.172																												
Sialidase (Vibrio cholerae), P37060 (protein) GAMALFDYNATGDTEFDSPAKQGWMQDNTNNGSGVLTNADGMPAWLVQGIGGRAQWTYSLSTNQHAQASSFGWRMTTEMKVLSGGMITNYYANGTQRVLPIISLDSSGNLVVEFEGQTGRTVLATGTAATEYHKFELVFLPGSNPSASFYFDGKLIRDNIQPTASKQNMIVWGNGSSNTDGVAAYRDIKFEIQGDALNGSMALFDYNATGDTEFDSPAKQGWMQDNTNNGSGVLTNADGMPAWLVQGIGGRAQWTYSLSTNQHAQASSFGWRMTTEMKVLSGGMITNYYANGTQRVLPIISLDSSGNLVVEFEGQTGRTVLATGTAATEYHKFELVFLPGSNPSASFYFDGKLIRDNIQPTASKQNMIVWGNGSSNTDGVAAYRDIKFEIQGDLQALGMALFDYNATGDTEFDSPAKQGWMQDNTNNGSGVLTNADGMPAWLVQGIGGRAQWTYSLSTNQHAQASSFGWRMTTEMKVLSGGMITNYYANGTQRVLPIISLDSSGNLVVEFEGQTGRTVLATGTAATEYHKFELVFLPGSNPSASFYFDGKLIRDNIQPTASKQNMIVWGNGSSNTDGVAAYRDIKFEIQGD		-0.622							2.8				-0.115	-0.6	-0.472	-0.469	0.396	-0.474	-0.364	-0.567	-0.619	-0.622	-0.085	-0.574	-0.267	0.631	-0.605	-0.286	0.193	-0.644	-0.275	5.53	6.62	4.64	2.73	0.955	6.38	1.84	-0.257	0.113
